RGS16-Gao: modulators of RGS16 binding to Galphao, primary screen, biochemical, human proteins, multiplexed bead flow cytometry; bead-based flow cytometry RGS16-Galphao binding, fluorescence; actives lie on both sides; binding response (% of control), % at 10 µM; hit rate 0.38% among 220,000;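 further: Galphao activated by GDP with aluminum fluoride before binding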
Target sequence (O15492 whole entry, looked up): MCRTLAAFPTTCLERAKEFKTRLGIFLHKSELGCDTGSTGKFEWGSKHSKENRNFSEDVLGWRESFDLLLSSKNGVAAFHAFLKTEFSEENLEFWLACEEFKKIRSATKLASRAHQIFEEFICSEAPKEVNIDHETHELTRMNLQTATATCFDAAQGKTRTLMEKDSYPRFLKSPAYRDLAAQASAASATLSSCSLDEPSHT
Target sequence (P09471 whole entry, looked up): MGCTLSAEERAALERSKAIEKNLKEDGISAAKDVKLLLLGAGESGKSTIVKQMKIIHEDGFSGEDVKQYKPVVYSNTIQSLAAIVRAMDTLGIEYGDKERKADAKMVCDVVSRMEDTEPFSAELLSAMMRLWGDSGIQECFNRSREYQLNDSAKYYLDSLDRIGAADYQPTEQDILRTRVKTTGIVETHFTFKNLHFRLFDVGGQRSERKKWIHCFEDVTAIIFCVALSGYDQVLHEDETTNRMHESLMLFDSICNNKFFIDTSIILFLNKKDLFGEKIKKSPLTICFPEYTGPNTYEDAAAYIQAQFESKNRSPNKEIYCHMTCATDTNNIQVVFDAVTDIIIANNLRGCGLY
RGS4-Gao reg: modulators of RGS4 binding to Galphao, primary screen, biochemical, multiplexed bead flow cytometry. hit rate 0.33% among 220,000. Guanine nucleotide-binding protein G(o) subunit alpha (Homo sapiens), P09471. binding response (% of control), % at 10 µM. AID 1415, 2008. actives lie on both sides; in the data active means binding response below about 49% or above about 150%; inactive means in between;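 further: fluorescent Galphao activated with aluminum fluoride binding bead-coupled RGS4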
RGS7-Gao: RGS7-Galphao binding modulators, primary screen, biochemical, multiplexed bead flow cytometry. Guanine nucleotide-binding protein G(o) subunit alpha (Homo sapiens), P09471. actives lie on both sides. binding response (% of control), % at 10 µM. hit rate 0.35% among 220,000. AID 1439, 2008; in the data active means binding response below about 49% or above about 150%;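 further: fluorescent Galphao held in activated GDP-AlF4 state binding bead-coupled RGS7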
GSH bead fluor: compound fluorescence on glutathione beads, profiling panel, artefact control, biophysical, 488/530 nm, flow cytometry; GSH beads flow cytometry, compound fluorescence 488/530 nm; active compounds read high; fluorescence (KMESF) at 10 µM; hit rate 0.25% among 190,000; AID 1776, 2009; in the data active means fluorescence above about 89;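 further: glutathione beads carrying GST-tagged Bcl family fusion proteins plus one bare bead set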
RGS8-Gao: RGS8-Galphao binding modulators, primary screen, biochemical, multiplexed bead flow cytometry; Guanine nucleotide-binding protein G(o) subunit alpha (Homo sapiens), P09471; actives lie on both sides; response (percent of control binding), % at 10 µM; hit rate 0.34% among 220,000; in the data active means response below about 60% or above about 140%; inactive means in between;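 further: Galphao activated as the GDP aluminium fluoride complex binding bead-coupled RGS8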
Avidin fluor: green autofluorescence of compounds with avidin beads – biophysical, 488/530 nm, flow cytometry, artefact control, profiling panel; compound fluorescence 488/530 nm; active compounds read high; fluorescence (KMESF) at 10 µM; hit rate 0.38% among 220,000; in the data active means fluorescence above about 47
RGS-Gao: modulators of RGS–Galpha-o binding, primary screen, biochemical, multiplexed beads, flow cytometry, RGS4/7/8/16/19; shares compounds with RGS16-Gao; multiplexed bead flow cytometry; RGS4–Galpha-o binding response, % at 10 µM; hit rate 99% among 1,600;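 further: fluorescently labeled Galpha-o bound to GDP with aluminium fluoride binding biotinylated RGS beads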
Biotin-avidin: disruption of biotin probe capture by avidin, counter-screen for RGS protein interaction modulators, biochemical, flow cytometry, bead-based. shares compounds with RGS16-Gao. streptavidin beads, fluorescein-biotin binding. inhibition, % at 10 µM. 1,700 tested, under 10 active. AID 1783, 2009;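 active means inhibition above 50%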;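 further: median green fluorescence of gated singlet beads compared with DMSO control wells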
RGS8-Gao single: RGS8-Galphao binding modulators, confirmation, biochemical, multiplexed bead flow cytometry, single concentration; shares compounds with RGS16-Gao; bead-based flow cytometry RGS8-Galphao binding, fluorescence; actives lie on both sides; binding response (% of control), % at 10 µM; hit rate 3% among 1,700; in the data active means binding response below about 72% or above about 130%; inactive means in between;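 further: Galphao activated as GDP AlF4 complex before binding bead RGS8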
RGS7-Gao confirm: RGS7-Galphao binding modulators, confirmation, biochemical, multiplexed bead flow cytometry, single concentration. shares compounds with RGS16-Gao. bead-based flow cytometry RGS7-Galphao binding; actives lie on both sides. response (percent of control binding), % at 10 µM. hit rate 7.8% among 1,700; in the data active means response below about 75% or above about 130%; inactive means in between;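 further: fluorescent Galphao activated with GDP and aluminum fluoride binding bead-coupled RGS7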
RGS16-Gao single: modulators of RGS16-Galphao protein binding, confirmation, biochemical, single concentration, multiplexed bead flow cytometry; hit rate 4% among 1,700; bead-based flow cytometry; actives lie on both sides; shares compounds with RGS16-Gao; response (% of control binding), % at 10 µM; in the data active means response below about 74% or above about 130%; inactive means in between;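 further: Galphao activated as the GDP aluminium fluoride complex binding bead-coupled RGS16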
RGS4-Gao single: modulators of RGS4-Galphao protein binding, confirmation, biochemical, single concentration, multiplexed bead flow cytometry. shares compounds with RGS16-Gao. actives lie on both sides. binding response (% of control), % at 10 µM. hit rate 4% among 1,700. AID 1840, 2009; in the data active means binding response below about 74% or above about 130%; inactive means in between
RGS19-Gao single: regulators of RGS19-Galphao binding, confirmation, biochemical, single point, multiplexed bead flow cytometry; shares compounds with RGS16-Gao; bead-based flow cytometry RGS19-Galphao binding; actives lie on both sides; response (percent of control binding), % at 10 µM; hit rate 5% among 1,700; AID 1841, 2009; in the data active means response below about 50% or above about 160%; inactive means in between
Large screens that a line does not name were inactive (follow-up assays come after a bar, where shown); [ ] = remark or other dose. Shown are actives, neighbours in structure and some others; about 1.2% of the full set was active somewhere. Unless noted, how the calls were made is not given here.

O=S1(=O)CC2N=C(N(Cc3c(F)cccc3Cl)c3ccccc3F)SC2C1 (centres undefined)	RGS16-Gao 11, RGS4-Gao reg 19, RGS7-Gao 12, RGS8-Gao 17 | Biotin-avidin inactive | RGS8-Gao single inactive | RGS7-Gao confirm inactive | RGS16-Gao single inactive | RGS4-Gao single inactive | RGS19-Gao single inactive
CCCCn1c(CN2CCN(C)CC2)nc2ccccc21	none
Cc1ccc(S(=O)(=O)N2CCN(S(=O)(=O)c3ccc4c(c3)OCCO4)CC2)cc1	RGS8-Gao 58 | RGS-Gao 55 | Biotin-avidin inactive | RGS8-Gao single inactive | RGS7-Gao confirm inactive | RGS16-Gao single inactive | RGS4-Gao single inactive | RGS19-Gao single inactive
S=C(Nc1ccc2nc(-c3ccccn3)c(-c3ccccn3)nc2c1)N1CCCCC1	none
COc1ccc(CC(=O)NNC2=Nc3cccc4cccc2c34)cc1	RGS7-Gao inconclusive (no result: GSH bead fluor)
C=CCN(C(=O)Nc1ccc(Cl)cc1)C1CC(=O)N(c2ccc(OC)cc2)C1=O (centres undefined)	none
c1ccc(-c2nc3ccccc3[nH]2)nc1	RGS4-Gao reg 170[activator], RGS7-Gao 158[activator], RGS8-Gao 154[activator] | Biotin-avidin inactive | RGS8-Gao single inactive | RGS7-Gao confirm inactive | RGS16-Gao single inactive | RGS4-Gao single inactive | RGS19-Gao single inactive
COc1cccc(N2CCN(CC(=O)NCc3cccs3)CC2)c1	none (no result: RGS16-Gao, RGS4-Gao reg, RGS7-Gao, RGS8-Gao, Avidin fluor) | Biotin-avidin inactive | RGS8-Gao single inactive | RGS7-Gao confirm inactive | RGS16-Gao single inactive | RGS4-Gao single inactive | RGS19-Gao single inactive
O=C(NC(=S)Nc1ccc(N2CCCCC2)cc1)c1ccc2c(c1)OCCO2	RGS16-Gao 204[activator] | RGS-Gao 107 | Biotin-avidin inactive | RGS8-Gao single inactive | RGS7-Gao confirm inactive | RGS16-Gao single inactive | RGS4-Gao single inactive | RGS19-Gao single inactive
Cc1ccc(NC(=O)NNC(=O)c2snnc2C)cc1	none
O=C(/C=C/c1ccco1)NCc1ccc(F)cc1	none

Screens (PubChem BioAssay)
